From PubChem BioAssay (NCI) come the findings set out here.

Among the test systems are SK-MEL-2 melanoma; EKVX NSCLC; SN12C renal; UO-31 renal; TK-10 renal; ACHN renal; CAKI-1 renal; A498 renal; CCRF-CEM leukemia; MOLT-4 leukemia.
Holding throughout (assay): NCI-60 one-dose screen, 48 h (100 = growth as untreated, 0 = no growth, -100 = all killed)
Settings in all cases: 10 µM

Structures are written as SMILES. About 83,000 compounds went through this panel and 20% of them were active in at least one assay; those are over-represented in the sample as a whole.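 Assay: single dose, 48 h. Readout: percent growth (0 = no net growth; negative = cell death). Active: <10.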 Values without a mark were called inactive. Activity calls are given as the source filed them.

Regarding `Cn1cnc([N+](=O)[O-])c1Sc1nnc(-c2ccccc2)c(-c2ccccc2)n1`, the growth in the test with SK-MEL-2 melanoma was 73%; in the test on EKVX NSCLC it was 119%; in the test with SN12C renal, 72.2%; in the test on UO-31 renal it was 55.3%; in the test with TK-10 renal, 48.1%; in the test on ACHN renal it was 65.9%. Moreover, the growth with CAKI-1 renal was -7.14% (active); with A498 renal it was 97.9%; in the test with CCRF-CEM leukemia it was 8.92% (active); in the test with MOLT-4 leukemia, 41%.

On to `S=C(Cc1ccc(-c2ccccc2)cc1)N1CCOCC1`, for which the growth was 88.5% in the test with SK-MEL-2 melanoma; 95.4% in the test on EKVX NSCLC; 99.8% in the test with SN12C renal; 83.9% in the test on UO-31 renal; 99.7% in the test on TK-10 renal; 98.4% in the test on ACHN renal. Also, the growth in the test on CAKI-1 renal was 90.4%; with A498 renal, 82%; in the test with CCRF-CEM leukemia, 91.8%; in the test with MOLT-4 leukemia, 99.7%.

In the case of `COc1cc(Cn2c(-c3ccccc3)cc3c2-c2oncc2CC3)cc(OC)c1`, the growth in the test on SK-MEL-2 melanoma was 22.3%; with EKVX NSCLC, 43.7%; in the test with SN12C renal it was 24.3%; with UO-31 renal, 9.92% (active); in the test on TK-10 renal, 57.4%; with ACHN renal it was 34.7%. Moreover, the growth in the test on CAKI-1 renal is 18%; with A498 renal it was -14.7% (active); with CCRF-CEM leukemia it was 11.3%; in the test on MOLT-4 leukemia it was 12.2%.

Take `O=[N+]([O-])c1ccc2c(c1)Cc1cc(I)ccc1-2`: the growth with SK-MEL-2 melanoma was 109%; with EKVX NSCLC, 84.6%; in the test on SN12C renal, 107%; with UO-31 renal, 91.9%; in the test with TK-10 renal, 118%; with ACHN renal it was 110%. The growth in the test with CAKI-1 renal was 102%; in the test on A498 renal it was 102%; with CCRF-CEM leukemia it was 96.8%; in the test on MOLT-4 leukemia, 91.8%.

For the compound `O=[N+]([O-])c1ccc(-c2nc(-c3ccccc3)c(-c3ccccc3)n2-c2ccccc2)cc1`, the growth was -38.1% (active) in the test with SK-MEL-2 melanoma; 34.8% with EKVX NSCLC; 43.6% with SN12C renal; -6.05% (active) in the test on UO-31 renal; 19% in the test with ACHN renal; 48.1% in the test with CAKI-1 renal. The growth in the test with A498 renal is 41.3%; with CCRF-CEM leukemia, 1.03% (active).

On to `CC1(C)CCc2cc(-c3ccn(S(=O)(=O)c4ccc(Cl)cc4)n3)ccc2O1`, for which the growth in the test with SK-MEL-2 melanoma was 92.2%; in the test on EKVX NSCLC it was 54.5%; with SN12C renal, 72.8%; in the test with UO-31 renal, 75.6%; in the test with TK-10 renal, 77%; with ACHN renal, 89.4%. The growth was 64.3% in the test on CAKI-1 renal, 70.8% in the test with A498 renal, 64.2% in the test on CCRF-CEM leukemia and 65.4% in the test with MOLT-4 leukemia.

For `Cc1ccc2oc(=O)cc(/C(=C3/C=CC=N3)c3ccc[nH]3)c2c1`, the growth with SK-MEL-2 melanoma was 2.71% (active); with EKVX NSCLC, 16.5%; with UO-31 renal, 5.2% (active); in the test on TK-10 renal it was 1.86% (active); in the test with ACHN renal it was 10%; with CAKI-1 renal, 3.96% (active). Also, the values for the growth in the test on A498 renal, with CCRF-CEM leukemia and in the test with MOLT-4 leukemia were -9.36% (active), 10.4% and -3.84% (active), respectively.

On to `O=S(=O)(NC1c2ccccc2Oc2ccccc21)c1ccccc1`, for which the growth in the test with SK-MEL-2 melanoma is 94%; in the test with EKVX NSCLC, 102%; in the test on UO-31 renal it was 81.9%; with TK-10 renal, 86.4%; in the test on ACHN renal, 84.5%; in the test on CAKI-1 renal, 90.1%. Moreover, the results for the growth in the test with A498 renal and in the test with CCRF-CEM leukemia were 92.2% and 61.8%, respectively.

On to `CN(C)Cc1cccs1`, for which the growth in the test on SK-MEL-2 melanoma is 103%; in the test with EKVX NSCLC it was 103%; in the test with UO-31 renal, 82.9%; with TK-10 renal, 101%; with ACHN renal it was 96.7%; in the test on CAKI-1 renal, 98.3%. The growth with A498 renal is 117%; in the test with CCRF-CEM leukemia, 80%.

As to `O=C(NNc1nc(N2CCCC2)nc(N2CCCC2)n1)c1ccccc1`, the growth in the test with SK-MEL-2 melanoma is 101%; in the test with EKVX NSCLC, 102%; in the test on UO-31 renal it was 81.7%; with TK-10 renal, 114%; with ACHN renal it was 102%; in the test on CAKI-1 renal, 116%. For the same compound, the growth in the test with A498 renal was 102%; in the test with CCRF-CEM leukemia, 103%; in the test with MOLT-4 leukemia it was 68.4%.

For `O=C1/C(=C/c2ccc(O)cc2O)N=C2SCCCN12`, the growth is 109% in the test with SK-MEL-2 melanoma; 96.3% in the test on EKVX NSCLC; 97.6% in the test on UO-31 renal; 88.4% in the test on TK-10 renal; 97.6% with ACHN renal; 97.4% in the test on CAKI-1 renal. Also, the growth with A498 renal was 90.1%; in the test with CCRF-CEM leukemia, 111%; in the test on MOLT-4 leukemia, 93.8%.

As for `CCOC(=O)c1cc2c(n1Cc1cccc(OC)c1)-c1oncc1CC2`, the growth in the test with SK-MEL-2 melanoma was 34.7%; with EKVX NSCLC, 50.6%; in the test with SN12C renal, 37.1%; in the test with UO-31 renal, -0.772% (active); in the test with ACHN renal it was 42.8%; with CAKI-1 renal, 7.23% (active). The growth with A498 renal was 10.8%; in the test with CCRF-CEM leukemia it was 13.1%; with MOLT-4 leukemia, 33.1%.

`O=C1/C(=C/c2cccs2)CCC/C1=C\c1cccs1`: the growth with SK-MEL-2 melanoma was 95.8%; in the test with EKVX NSCLC, 74%; in the test on SN12C renal, 103%; in the test on UO-31 renal, 75.9%; with ACHN renal, 101%; in the test with CAKI-1 renal, 87.4%. Moreover, the growth was 74.8% in the test with A498 renal, 80.9% with CCRF-CEM leukemia and 89.1% with MOLT-4 leukemia.

In the case of `O=c1oc2c3ccc4cnccc4c3[nH]c2c2ccccc12`, the growth with SK-MEL-2 melanoma was 67.1%; in the test with EKVX NSCLC, 74.2%; in the test with SN12C renal, 73.8%; in the test with TK-10 renal, 79.3%; with ACHN renal, 63.5%; in the test on CAKI-1 renal it was 54.3%. The growth is 55.5% in the test on A498 renal and -1.54% (active) in the test on CCRF-CEM leukemia.

With `CCCC(C)c1ccc(OCCCCCCN2CCNCC2)cc1` (stereo unspecified), the growth in the test on SK-MEL-2 melanoma was 79%; in the test with EKVX NSCLC, 67.3%; in the test with UO-31 renal, 78.7%; with TK-10 renal it was 85%; with ACHN renal, 49.5%; in the test with CAKI-1 renal it was 18.2%. Moreover, the values for the growth in the test with A498 renal, in the test on CCRF-CEM leukemia and with MOLT-4 leukemia were 50.5%, 4.49% (active) and -27.6% (active), respectively.
